Source: the supplement of paper PMC7411054
Counter-ions that a name gives are not always drawn.

These compounds were tested on HepG2-ACTB-RAB5A (assay: phenotypically active (imaging signature differs from DMSO and reproducible) at any of 0.3-9 uM (binary (1 = active, 0 = inactive)); higher = active). Conditions: treatment time: 24 h.
Procedure, shortened: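 Phenotypic activity depended on meeting both a deviation and a reproducibility criterion. The fifteen gene-edited A549, HepG2 and WPMY1 reporter lines were treated at 0.3, 1, 3 or 9 µM for 24 h, four wells each, then imaged live with features normalised to solvent control wells. Deviation required ≥3 of 4 wells past the 95th percentile of control Euclidean distances, and reproducibility a median replicate Pearson correlation above the 95th percentile of non-replicates.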

Phenotypically active, active:
Nc1nc(Cl)nc2c1ncn2[C@@H]1O[C@H](CO)[C@@H](O)[C@@H]1F [clofarabine] 1
Cc1nc(Nc2ncc(C(=O)Nc3c(C)cccc3Cl)s2)cc(N2CCN(CCO)CC2)n1 [dasatinib] 1
O=C(NCc1cccc(O)c1)Nc1nc(-c2ccncc2)cs1 [RKI 1447 dihydrochloride] 1
CC(C)n1nc(-c2cc3cc(O)ccc3[nH]2)c2c(N)ncnc21 1
COc1ccc(-c2ccc3ncc4c(c3c2)n(-c2ccc(N3CCNCC3)c(C(F)(F)F)c2)c(=O)n4C)cn1 1
CC(C)(C)c1cnc(CSc2cnc(NC(=O)C3CCNCC3)s2)o1 1
O=C(O)c1ccc(Nc2ncc3c(n2)-c2ccc(Cl)cc2C(c2c(F)cccc2F)=NC3)cc1 1
COc1ccc(S(=O)(=O)N(C(C)=O)c2ccccc2/C=C/c2cc[n+]([O-])cc2)cc1 1
CC(C)(C)Nc1nc(Nc2ccc(C(N)=O)cc2)cc(N)c1C#N 1
Nc1cccc(-c2cc3c(Oc4cccc(O)c4)ncnc3[nH]2)c1 1
c1ccc2c(c1)Cc1c(Nc3ccc4c(c3)OCCO4)n[nH]c1-2 1
Cc1c(NC(=O)OC[C@@H]2COCCN2)cn2ncnc(Nc3ccc4c(cnn4Cc4cccc(F)c4)c3)c12 1
CCC(=O)N1CCN(c2ccc(-n3c(=O)ccc4cnc5ccc(-c6cnc7ccccc7c6)cc5c43)cc2C(F)(F)F)CC1 [Torin 1] 1
COc1c(Nc2cc(C)[nH]n2)nc(Sc2ccc(S(=O)(=O)Cc3cccc([N+](=O)[O-])c3F)cc2F)nc1N1CCOCC1 [Centrinone] 1
COc1cc2c(NC3CCN(C(C)C)CC3)nc(N3CCC(F)(F)CC3)nc2cc1OCCCN1CCCC1 1
CC(=O)c1c(C)c2cnc(Nc3ccc(N4CCNCC4)cn3)nc2n(C2CCCC2)c1=O 1
CN1c2ccccc2C(=O)N2CCc3c([nH]c4ccccc34)[C@H]21 [Evodiamine] 1
CO[C@H]1C=CC=C(C)C(=O)NC2=CC(=O)C(NCCN(C)C)=C(C[C@@H](C)C[C@H](OC)[C@H](O)[C@@H](C)C=C(C)[C@@H]1OC(N)=O)C2=O [17-DMAG hydrochloride] 1
Cc1noc(C)c1-c1cc(O)cc(C(O)c2ccccc2)c1 (centres undefined) 1
O=C(Nc1ccc(-c2ccnc(Nc3ccc(N4CCOCC4)cc3)n2)cc1)[C@@H]1CCCN1 1
NC1(C(=O)N[C@@H](CCO)c2ccc(Cl)cc2)CCN(c2ncnc3[nH]ccc23)CC1 1
NC(=O)Nc1cc(-c2cccc(F)c2)sc1C(=O)N[C@H]1CCCNC1 [AZD 7762 hydrochloride] 1
COc1cc2nc(-c3cc(F)ccc3O)nc(N[C@@H]3CNC[C@H]3C(C)(C)O)c2cc1OC 1
Cc1c[nH]c2nccc(Oc3c(F)cc(Nc4cc(Cl)nc(N)n4)cc3F)c12 1
C[C@H]1[C@H]2CC[C@H]3[C@@H]4CC=C5C[C@@H](N(C)C)CC[C@]5(C)[C@H]4CC[C@]23CN1C [Conessine] 1
CON(C)C(=O)N1N=C(c2cc(F)ccc2F)S[C@@]1(CCCN)c1ccccc1 [ARRY 520 trifluoroacetate] 1
CC[C@H](CO)Nc1nc(NCc2ccc(-c3ccccn3)cc2)c2ncn(C(C)C)c2n1 1
Oc1cccc(-c2nc(N3CCOCC3)c3oc4ncccc4c3n2)c1 [PI 103 hydrochloride] 1
COc1cc(/C=C/c2ccc(OC)cc2OC)cc(OC)c1 1
COc1cc2c(cc1-c1c(C)noc1C)ncc1[nH]c(=O)n([C@H](C)c3ccccn3)c12 [I-BET 151 dihydrochloride] 1
COc1cccc(-c2cc(F)ccc2[C@H]2Cc3nc(N)nc(C)c3C(=O)N2)n1 1
COc1cc(C(=O)NC2CCN(C)CC2)c(F)cc1Nc1ncc2c(n1)N(C1CCCC1)CC(F)(F)C(=O)N2C [TAK 960 hydrochloride] 1
CC[C@]1(O)C[C@@H]2CN(CCc3c([nH]c4ccccc34)[C@@](C(=O)OC)(c3cc4c(cc3OC)N(C=O)[C@H]3[C@@](O)(C(=O)OC)[C@H](OC(C)=O)[C@]5(CC)C=CCN6CC[C@]43[C@@H]65)C2)C1 [vincristine] 1
OC[C@H]1O[C@@H](n2cnc3c(NCc4ccco4)ncnc32)[C@H](O)[C@@H]1O [Kinetin riboside] 1
N#Cc1c(C2CCNCC2)cc(-c2c(O)cccc2OCC2CC2)nc1N 1
C=CC(=O)Nc1cccc(Nc2nc(Nc3ccc(OCCOC)cc3)ncc2F)c1 1
COc1cc(N2CCC(N3CCN(C)CC3)CC2)ccc1Nc1ncnc(Nc2ccccc2S(=O)(=O)C(C)C)n1 1
Fc1ccccc1CNCc1ccc(-c2ccnc3[nH]ccc23)cc1 [OXA 06 dihydrochloride] 1
C[C@H]1COCCN1c1cc(C2(S(=O)(=O)C3CC3)CC2)nc(-c2ccc(NC(=S)NCCO)cc2)n1 1
